Shown is part of a subset that was picked to be rich in hits.
SF1 inhibitor – inhibitors of human SF-1, primary screen, cell-based, CHO-K1, Gal4-SF-1 LBD, luciferase luminescence | Steroidogenic factor 1 (Homo sapiens), Q13285 | CHO-K1 Gal4-SF-1 LBD luciferase reporter | inhibition, % at 10 µM | actives 0.55% (n = 65,000) | AID 525, 2006;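 active means inhibition above the mean inhibition of all tested compounds plus 3 SD, cut at about 48% in these data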
Target sequence (Q13285 whole entry, looked up, the tested form may be a part): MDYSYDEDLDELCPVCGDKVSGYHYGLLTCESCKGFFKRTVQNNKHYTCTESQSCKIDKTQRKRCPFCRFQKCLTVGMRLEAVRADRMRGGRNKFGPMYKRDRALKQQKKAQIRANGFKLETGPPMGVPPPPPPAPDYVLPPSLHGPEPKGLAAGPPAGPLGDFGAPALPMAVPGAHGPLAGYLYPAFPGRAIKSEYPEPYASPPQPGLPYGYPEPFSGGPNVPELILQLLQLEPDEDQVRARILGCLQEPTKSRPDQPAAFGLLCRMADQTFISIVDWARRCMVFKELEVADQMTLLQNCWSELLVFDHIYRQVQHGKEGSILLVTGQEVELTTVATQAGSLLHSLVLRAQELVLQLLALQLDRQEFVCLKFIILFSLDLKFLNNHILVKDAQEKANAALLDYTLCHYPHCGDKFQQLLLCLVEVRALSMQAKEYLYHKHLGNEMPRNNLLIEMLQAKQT
Each line names hits and unclear results; the compound was inactive in the other large screens.

CSc1nnc(-c2ccc(S(=O)(=O)N3CCOCC3)cc2)n1CC1CCCO1 (stereo not given)	none
C=CCOC(=O)CN1C(=O)c2ccccc2C1=O	none
COc1ccc(C2=NOC(C(=O)NCCCN3CCOCC3)C2)cc1 (stereo not given)	none
CC(=O)Nc1ccccc1OCC(=O)c1cc(C)n(Cc2cccs2)c1C	SF1 inhibitor 70
O=C(CSc1nc2cc(Cl)ccc2o1)c1cccs1	none
CCN(CC)C(=O)CSc1ncnc2c(-c3cccs3)nsc12	none
CCS(=O)(=O)c1ccc2oc(Nc3ccccc3C)nc2c1	none
Cc1cc(=O)[nH]c(N2CCN(Cc3ccccc3)CC2)n1	none
Cc1ccc(-c2nc(Nc3ccccc3)n[nH]2)cc1	none
CCOC(=O)C1=C(Cn2cnc3ccccc32)NC(=O)NC1c1cc(C)ccc1C (stereo not given)	SF1 inhibitor 59
CC(C)(C)n1ncc2c(=O)n(CC(=O)NCc3ccccc3)cnc21	none
CCOC(=O)Cn1c(-c2ccccn2)nc2ccccc21	none
CC(=O)c1ccc(N2CCN(C(=O)c3cc4c(=O)n(C)c5ccccc5c4n3C)CC2)cc1	none
CCOC(=O)N1CCC(NC(=O)c2cccc3c2C(=O)N(CCOC)C3)CC1	none
Cc1ccccc1-n1c(=O)cc(N2CCCCCC2)[nH]c1=O	none
CC(C(=O)NC1CCCC1)N(C(=O)c1snc(C(N)=O)c1N)c1ccc2c(c1)OCCO2 (stereo not given)	none
CCOC(=O)C1CCCN(C(=O)CCCOc2cc(=O)n(C)c3ccccc23)C1 (stereo not given)	none
CCn1c2ccccc2c2cc(Nc3cc(C)nc4ncnn34)ccc21	SF1 inhibitor 70
COc1ccc(N2CCN(C(=O)CN3C(=O)C4CC=CCC4C3=O)CC2)cc1 (stereo not given)	none
O=C(CN1CCOc2ccccc21)NC1CC1	none
O=C(CSC1=NCCS1)Nc1ccnc2ccccc12	SF1 inhibitor 67
O=C(Cn1ncn2c(cc3ccccc32)c1=O)NCc1ccco1	none
Cn1c(SCC(=O)N2CCCCC2)nnc1-c1ccc(S(=O)(=O)N2CCOCC2)cc1	none
Cc1csc(SCC(=O)c2cc(C)n(Cc3cccs3)c2C)n1	SF1 inhibitor 60
Cc1cc(C)nc(SCCS(=O)Cc2ccc(Cl)cc2)n1 (stereo not given)	none
Cc1ccc(-c2cnc(NC(=O)CCC(=O)N3CCCCC3)n2C)cc1	SF1 inhibitor 65
COc1cc2c(C#N)c(N3CCc4ccccc4C3)nc(N)c2c(N)n1	none
c1ccc(N2CCN(c3nc(-c4ccccn4)nc4ccccc34)CC2)cc1	SF1 inhibitor 52
COc1ccc(C)cc1NC(=O)NC1CCN(Cc2ccccc2)CC1	none
c1ccc2c(c1)oc1c(Nc3ccc(CN4CCOCC4)cc3)ncnc12	none
O=C(Nc1nc2ccccc2s1)c1ccc(Cl)s1	none
Nc1c(C(=O)Nc2ccc3c(c2)OCCO3)nnn1CCc1ccccc1	none
CN(c1ccccc1)S(=O)(=O)c1ccc(C(=O)Nc2nnc(-c3ccc(F)cc3)o2)cc1	none
CC1N/C(=C\C(=O)c2ccccc2)N(O)C1(C)C (stereo not given)	none
FC(F)C(F)(F)C1=CC(c2cccs2)=NCCN1	none
CC(=O)Oc1c(S(=O)(=O)c2ccc(C)cc2)c(C)nn1-c1ccccc1	none
CC(C)OC(=O)Cn1c(=O)oc2ccccc21	none
CCOC(=O)c1[nH]c(C)c(C(=O)Nc2ccccc2F)c1C	none
COc1cc(C2Nc3cccc4cccc(c34)N2)cc(OC)c1OC(C)=O	SF1 inhibitor 82
Cc1cnc(C(=O)Nc2nnc(C(C)C)s2)cn1	none
O=C(Nc1cccc2ccccc12)c1cnccn1	none
O=C(Nc1cccc(-c2nnc(-c3ccccc3)o2)c1)C1CCCCC1	none
CC(=O)Cc1nsc(Nc2ccc3c(c2)OCCO3)n1	none
CCn1c(CNC(=O)c2ccc3c(c2)OCO3)nnc1SCC(=O)Nc1cc(C)ccc1OC	none
O=C(OCc1nc2ccccc2s1)C1CCN(C2=NS(=O)(=O)c3ccccc32)CC1	none
CCN(CC)C(=O)Oc1ccccc1NC(C)=O	none
O=C(CCSc1ccccc1)N1CCOCC1	none
COC(=O)c1cc(Br)c(=O)n(Cc2ccc3c(c2)OCO3)c1	none
Cc1noc(C(=O)Nc2ccc3c(c2)OCO3)c1Cl	none
CCN1C(=O)CC(C(=O)NC)SC1=Nc1cc(Cl)c(O)c(Cl)c1 (stereo not given)	none
O=C(NC1CC1)c1ccc(-c2nc3ccccc3s2)s1	SF1 inhibitor 79
O=C(c1ccco1)N1CCN(C(c2ccccn2)c2nnnn2C2CCCC2)CC1 (stereo not given)	none
CCCCN(CC)C(=O)c1ccc(Cl)c(Cl)c1	none
Cc1cccc(Cn2c(N3CCCCC3C)nc3c2c(=O)[nH]c(=O)n3C)c1 (stereo not given)	none
COc1cccc2c1C(=O)c1c(O)c3c(c(O)c1C2=O)C[C@@](O)(C(=O)CO)C[C@@H]3O[C@H]1C[C@H](N)[C@H](O)[C@H](C)O1	SF1 inhibitor 80
Nc1ccc(-c2nc3c(Cl)cc(N)cc3[nH]2)cc1	SF1 inhibitor 55
Cc1nc(SCC(=O)Nc2c(C)n(C)n(-c3ccccc3)c2=O)[nH]c(=O)c1Cc1ccccc1	none
CCN(C(=O)c1cc(Cl)ccc1OC)C1CCCCC1	none
O=C(Nc1ccc2c(c1)OCO2)c1c(F)cccc1F	none
CC(C)(C)n1ncc2c(=O)n(CC(=O)NCc3ccc(F)cc3)cnc21	none
Cc1nn(-c2nc3ccccc3s2)c(N)c1-c1ccccc1	none
Cc1cc(C)n2nnnc2c1C#N	none
